Data as given in PubChem BioAssay (NCATS).
Results filed as inconclusive are left out. Entries that show only a call come without a potency. Active and inactive are the calls of the source. Calls follow the shape of the dose curve; as a rule, active = well fitted inhibition curve with a large enough effect; inconclusive = small, poorly fitted or top-dose-only effect; inactive = no such curve, though single readings can be large or run the other way.

test system: Zika virus NS2B-NS3 protease (linked construct); assay: Primary screen NINDS Rhodamine qHTS for Zika virus inhibitors (AID 1347160); conditions: purified NS2B-NS3 protease, Rhodamine110 substrate fluorescence; series mostly up to 57.1 µM; also: nearly all actives have a fitted effect of over 55% in size
Summary of the method: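 In 10 mM Tris-HCl pH 8.0 containing 0.01% Tween 20, linked NS2B-NS3 protease (25 nM final) is exposed to test compounds for 15 min. Cleavage of 1.5 microM Rhodamine110 substrate is tracked by fluorescence over 15 min.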

Question: How did the Potency turn out when O=c1nc(-c2ccccn2)sc2ccccc12 was run?
Answer: inactive

Question: Which Potency does the source give for CC(=O)O[C@H]1C[C@H](OC(C)=O)[C@]2(C)[C@H](CC[C@@]34O[C@@H]3C3=C(C)C(=O)O[C@@H]3C[C@H]42)C1(C)C here?
Answer: inactive

Question: For CC12CCC(OC3OC(CO)C(O)C(O)C3OC3OC(CO)C(O)C(O)C3O)CC1CCC1C2CCC2(C)/C(=C3/COC(=O)C3)CCC12O (stereo not given), which Potency is on record?
Answer: inactive

Question: Which Potency does the source give for COC1CC(=O)C23C(=O)NC(Cc4c[nH]c5ccccc45)C2C(C)C2(C)OC2C3/C=C/CC(C)CC1O (stereo not given) here?
Answer: inactive

Question: For CN(C)Cc1ccc(-c2cnn3c(-c4cccc(NC(=O)c5cccc(C(F)(F)F)c5)c4)ccnc23)cc1, which Potency is on record?
Answer: inactive

Question: How did the Potency turn out when CC(=O)OC(C)(C)/C=C/C(=O)[C@](C)(O)[C@H]1C(O)C[C@@]2(C)[C@@H]3CC=C4[C@@H](C=C(O[C@@H]5O[C@H](CO)[C@@H](O)[C@H](O)[C@H]5O)C(=O)C4(C)C)[C@]3(C)C(=O)C[C@]12C (stereo not given in full) was run?
Answer: inactive

Question: For CCN(CC)C(=O)C(c1ccccc1)N1CCN(c2ccc(NC(=O)c3ccccc3-c3cccnc3)cc2F)CC1 (stereo not given), which Potency is on record?
Answer: inactive

Question: With COc1ccc(S(=O)(=O)Nc2c(C)cc(C)cc2C)cc1 as the compound, how does the Potency read?
Answer: inactive

Question: CC(C)(O)C1Cc2c(ccc(C(=O)CCc3ccccc3)c2O)O1 (stereo not given) was tested. Which Potency did it give?
Answer: inactive

Question: For C=C1CC2OC(=O)C(COC)C2C(OC(=O)/C(C)=C\C)CC2(C)OC1=CC2=O (stereo not given), which Potency is on record?
Answer: inactive

Question: Cc1c(C2=CCN(C(=O)N(C)C(C)C)CC2)nnn1-c1cccnc1F was tested. Which Potency did it give?
Answer: inactive

Question: How did the Potency turn out when COC1=CC(=O)C=C(C)C12Oc1c(Cl)c(OC)cc(OC)c1C2=O (stereo not given) was run?
Answer: inactive

Question: How did the Potency turn out when O=C(NCCCc1ccccc1)c1cccc(-c2cc(O)c3ncccc3c2)c1 was run?
Answer: inactive

Question: For CCC(C)(OC(C)=O)C(=O)O[C@H]1[C@H](OC(C)=O)[C@]2(CO)[C@H](O)[C@H](O)[C@]3(C)C(=CCC4[C@@]5(C)CC[C@H](O[C@@H]6O[C@H](C(=O)O)[C@@H](O)[C@H](O[C@@H]7OC[C@H](O)[C@H](O[C@@H]8OC[C@H](O)[C@H](O)[C@H]8O)[C@H]7O)[C@H]6O[C@@H]6O[C@H](CO)[C@@H](O)[C@H](O)[C@H]6O)C(C)(C)C5CC[C@]43C)[C@@H]2CC1(C)C (stereo not given in full), which activity change, negative = inhibition is on record?
Answer: -4.88% [at 10.7 µM] (inactive)

Question: Cc1cc(C)c(-n2cc(C)c3c(Cl)nc(C)nc32)c(C)c1 was tested. Which Potency did it give?
Answer: inactive

Question: C/C=C(/C)C(=O)OC1C=C2C3C(C)C(C)C(OC(=O)C(C)C(C)O)CC3(C)CCC2(C)C2(C)CC(OC(C)=O)C3C(C)(C)C(O)C(=O)CC3(C)C12 (stereo not given) was tested. Which Potency did it give?
Answer: inactive

Question: With CC(=O)OC1CC2(C)C(CCC(C)C23Cc2c(O)cc(CO)c(C=O)c2O3)C(C)(C)C1O (stereo not given) as the compound, how does the Potency read?
Answer: inactive

Question: O=C(NCCO)c1cccc(-c2cc(Nc3ccc(OC(F)(F)F)cc3)ncn2)c1 was tested. Which Potency did it give?
Answer: inactive

Question: With CCCN1CCC=C(c2cc(-c3ccc(C)cc3)no2)C1 as the compound, how does the Potency read?
Answer: inactive

Question: How did the Potency turn out when COc1cc(/C=C2\CC[C@H]3COC[C@@H](c4cc(F)c(F)c(F)c4)N3C2=O)ccc1-n1cnc(C)c1 was run?
Answer: inactive

Question: With CC(F)(F)CN1CCOc2c(nn(-c3ccccc3Cl)c2-c2ccc(Cl)cc2)C1=O as the compound, how does the Potency read?
Answer: inactive

Question: With COc1cc(C#N)ccc1S(=O)(=O)Nc1ccc2c(c1)cc(C)c(=O)n2C as the compound, how does the Potency read?
Answer: inactive

Question: With COCc1c(Cl)ccc2c1CC[C@H]2c1ncc[nH]1 as the compound, how does the Potency read?
Answer: inactive

Question: Which Potency does the source give for O=S(=O)(N[C@H]1CCCC[C@@H]1N1CCOCC1)c1ccc(Cl)cc1 here?
Answer: inactive

Question: Which Potency does the source give for COc1ccc([C@H]2Cc3cccc(O)c3C(=O)O2)cc1OC here?
Answer: inactive

Question: For CC(NCCCc1cccc(C(F)(F)F)c1)c1cccc2ccccc12 (stereo not given), which Potency is on record?
Answer: inactive

Question: With O=c1cc(NCCCN[C@@H]2CCOc3c(Br)cc(Br)cc32)[nH]c2ccsc12 as the compound, how does the Potency read?
Answer: inactive

Question: How did the Potency turn out when COc1cc2ncnc(Oc3ccc(CC(=O)Nc4cnn(C(C)C)c4)cc3)c2cc1OC was run?
Answer: inactive

Question: With C=C1/C(=C/C=C2\CCC[C@@]3(C)C2CCC3[C@H](C)/C=C/[C@@H](O)C2CC2)C[C@@H](O)C[C@@H]1O (stereo not given in full) as the compound, how does the Potency read?
Answer: inactive

Question: With Cc1nc(NC(=O)N2CCC[C@H]2C(N)=O)sc1-c1ccnc(C(C)(C)C(F)(F)F)c1 as the compound, how does the Potency read?
Answer: inactive

Question: For Cc1cc(-c2ncc(-c3cccnc3)cc2/C=C/c2ccccc2)cnc1-c1cccnc1, which Potency is on record?
Answer: inactive

Question: With CC(C)(O)c1ccc2c(c1)ncn2-c1cccc(-c2ccccc2C#N)c1 as the compound, how does the Potency read?
Answer: inactive

Question: CC(C)NC(=O)COc1cccc(-c2nc(Nc3ccc4[nH]ncc4c3)c3ccccc3n2)c1 was tested. Which Potency did it give?
Answer: inactive

Question: How did the Potency turn out when OC[C@H]1O[C@@H](OC/C=C/c2ccc(O)cc2)[C@H](O)[C@@H](O)[C@@H]1O was run?
Answer: inactive

Question: Cc1cc2c(cc1N1C(=O)c3cccc4c(CCCO)ccc(c34)C1=O)n(C)c(=O)n2C was tested. Which Potency did it give?
Answer: inactive

Question: With CC(CCC1(O)OC2CC3C4CC=C5CC(O[C@@H]6O[C@H](CO)[C@@H](O[C@@H]7O[C@@H](C)[C@H](O)[C@@H](O)[C@H]7O)[C@H](O)[C@H]6O[C@@H]6O[C@@H](C)[C@H](O)[C@@H](O)[C@H]6O)CCC5(C)C4CCC3(C)C2C1C)CO[C@@H]1O[C@H](CO)[C@@H](O)[C@H](O)[C@H]1O (stereo not given in full) as the compound, how does the Potency read?
Answer: inactive

Question: How did the Potency turn out when C[C@@H]1CC[C@]2(C(=O)O)CC[C@]3(C)C(=CCC4[C@@]5(C)CC[C@H](O)[C@](C)(C(=O)O)C5CC[C@]43C)C2[C@]1(C)O (stereo not given in full) was run?
Answer: inactive

Question: How did the Potency turn out when Cc1cccc(CC(=O)N2CCc3c2ccc(-c2cn(C)c4ncnc(N)c24)c3F)n1 was run?
Answer: inactive

Question: How did the Potency turn out when C=C[C@@]1(C)C=C2C(=O)C(O)=C3[C@](C)(C(=O)O)CC[C@@H]4C[C@]34[C@]2(O)C(=O)C1 was run?
Answer: inactive

Question: How did the Potency turn out when C=CC(C)(O)CC[C@@H]1[C@@]2(C)CCCC(C)(C)C2CC[C@@]1(C)O (stereo not given in full) was run?
Answer: inactive
